Rows were chosen to be rich in hits. Some 6.9% of all compounds tested hit in one or more screens of this group.
KB-V1 MDR tox: KB-V1 MDR subline cytotoxicity; KB-V1 MDR cells viability, CellTiter-Glo, 72 h; Potency, µM (titrated, usually from 46.1 µM), actives largely listed as cytotoxic; actives 3.4% (n = 400,000); AID 1347076; also: potency is read from the fitted curve at half-maximal effect; % is scaled to controls: 0 for no effect and ±100 for the full control effect; nearly all actives have a fitted effect of over 60% in size
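Compound-treated KB-V1 multidrug-resistant cells, 72 h, 37 degrees C; viability by CellTiter-Glo. Fitted qHTS curves give the values.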
SW480 rereplic: induces DNA re-replication in SW480 colon adenocarcinoma cells. actives 1.8% (n = 340,000). Potency, µM (top dose mostly 46.1 µM), for the others: at the top dose re-replication activation, most hits filed as activators. SW480 DNA re-replication, Hoechst DNA content imaging, 48 h; also: potency is read from the fitted curve at half-maximal effect; % of control where 0% means no effect; nearly all actives have a fitted effect of over 55% in size
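DNA re-replication was detected as more nuclei of elevated Hoechst intensity after 48 hr exposure to compound (23 nL pinned per well of 250 cells).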
ASM inhibitor: human S-ASM enzyme inhibition; P17405; placental ASM, HMU-PC fluorogenic substrate, 60 min; Potency, µM (highest dose often 57.5 µM), for inactives: at the highest dose activity change, negative = inhibition, actives largely listed as inhibitors; actives 0.006% (n = 340,000); AID 504937; also: potency is read from the fitted curve at half-maximal effect
Target sequence (P17405 47-631 limits assumed): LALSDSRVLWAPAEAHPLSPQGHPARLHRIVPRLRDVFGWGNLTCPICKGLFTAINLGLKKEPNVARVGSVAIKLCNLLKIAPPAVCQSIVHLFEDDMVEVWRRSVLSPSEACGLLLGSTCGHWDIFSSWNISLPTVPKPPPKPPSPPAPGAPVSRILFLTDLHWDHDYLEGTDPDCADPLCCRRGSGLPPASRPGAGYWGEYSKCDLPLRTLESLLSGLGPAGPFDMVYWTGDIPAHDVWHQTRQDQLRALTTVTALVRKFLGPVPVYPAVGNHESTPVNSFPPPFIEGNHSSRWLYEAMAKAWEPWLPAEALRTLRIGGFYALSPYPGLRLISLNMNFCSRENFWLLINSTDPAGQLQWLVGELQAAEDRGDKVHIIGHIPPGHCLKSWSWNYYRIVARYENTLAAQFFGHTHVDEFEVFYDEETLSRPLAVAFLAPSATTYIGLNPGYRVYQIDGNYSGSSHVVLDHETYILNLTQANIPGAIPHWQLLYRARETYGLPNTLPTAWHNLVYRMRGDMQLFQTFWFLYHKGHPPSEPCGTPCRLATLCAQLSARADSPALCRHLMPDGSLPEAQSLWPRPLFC
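qHTS format. ASM enzyme prepared from human placenta hydrolyses the fluorogenic substrate HMU-PC0 (9 uM final) over 60 min at 37 °C after a 10 min compound preincubation.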
MCF10A rerep: induces DNA re-replication in MCF 10a normal breast cells; MCF 10A DNA re-replication, Hoechst nuclear intensity, 48 h; Potency, µM (series often up to 46.1 µM), for the others: at the highest dose activity, positive = re-replication, hits mostly activators; actives 2.9% (n = 350,000); also: potency is read from the fitted curve at half-maximal effect; % of control where 0% means no effect; nearly all actives have a fitted effect of over 50% in size
Giardia killer: kills Giardia lamblia. Giardia lamblia trophozoite viability. activity change, % at 7.66 µM, hits read low. actives 0.15% (n = 340,000). AID 540267; in the data active = activity change below about -80%; inconclusive = between about -30% and that limit;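 also: parasites exposed to compound for two days anaerobically before the ATP read; % is scaled to controls: 0 for no effect and ±100 for the full control effect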
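Media and compound were dispensed first, then trophozoites at 100 cells/well; plates sat 48 hrs at 37 deg C without oxygen before ATP luminescence reagent was added and read after 15-30 min at room temperature.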
KB-3-1 tox: kills parental KB-3-1 adenocarcinoma cells; AID 1347075; Potency, µM (highest dose often 46.1 µM), most hits filed as cytotoxic; KB-3-1 viability, CellTiter-Glo ATP luminescence, 72 h; actives 1.4% (n = 400,000); also: potency is read from the fitted curve at half-maximal effect; % is scaled to controls: 0 for no effect and ±100 for the full control effect; nearly all actives have a fitted effect of over 60% in size
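Luminescent ATP read-out (CellTiter-Glo) measures survival of drug-naive KB-3-1 cells after 72 h compound exposure at 37 °C. Titration series was screened from lowest to highest concentration, with DMSO vehicle plates as background controls.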
* hit, by the source's call; i = inactive; u = inconclusive; x = no result given; ! = not active in a repeat. Unless noted, calls follow the shape of the dose curve; as a rule, active = well fitted curve in the direction sought with a large enough effect; inconclusive = small, poorly fitted or top-dose-only effect, or another doubt; inactive = no such curve, though single readings can be large; an effect the other way counts as inactive or inconclusive.

SMILES	KB-V1 MDR tox	SW480 rereplic	ASM inhibitor	MCF10A rerep	Giardia killer	KB-3-1 tox
Cn1c(-c2cc3c(C(F)(F)F)nn(C)c3s2)n[nH]c1=S	u	-7%	3%	-2%	6	i
COc1ccc(NC(=O)C2Cc3c(-c4cccc(C(C)=O)c4)ccnc3O2)cn1 (centres undefined)	i	x	x	x	x	2.1µM*
COc1cc2c(cc1NC(=S)Nc1cccc3ccccc13)oc1ccccc12	i	0%	-2%	3%	11	i
Cc1ccc(CNC(=O)C2COc3ccccc3C2)cc1 (centres undefined)	i	x	x	x	x	i
CCOC(=O)N1CCN(S(=O)(=O)c2ccc(C(=O)NNc3nc4c(C)cccc4s3)cc2)CC1	i	u	-10%	u	11	u
Cc1ccc(NC2=C(Cl)C(=O)OC2OC(=O)c2ccco2)cc1 (centres undefined)	i	21µM*	-1%	u	1	i
CCOC(=O)c1c(C)[nH]c(C=O)c1Cc1cccc(Cl)c1	15µM*	10%	-4%	27%	-4	18µM*
COc1ccc(/C=C\C(=O)c2c(O)ccc3c(C)cc(=O)oc23)cc1	u	20%	2%	u	1	23µM*
COc1ccc(/C=c2\sc3nc(-c4ccccc4)c(-c4ccccc4)n3c2=O)cc1OC	u	3%	1%	3%	5	i
Cc1ccc(Nc2c(-c3ccc(N4CCOCC4)cc3)nc3c(C)cccn23)cc1	u	x	x	x	x	i
Cc1ccc(S[C@@H](CCN2CC[C@H](C)CCC2=O)c2ccccc2)cc1	12µM*!	-6%	-19%	u	5	u
COCCn1c(C)cc(C(=O)CSc2nncn2-c2ccccc2)c1C	10µM*	0%	3%	1%	0	i
CCCNC(=O)CN1CCN(S(=O)(=O)c2ccc(Br)s2)CC1	u	-6%	-1%	14%	14	i
COCCN(C(=S)Nc1ccc(OC)c(Cl)c1)C1CCN(C(C)C)CC1	i	-2%	5%	-10%	-5	i
CCOc1ccc(-n2cc(-c3ccccc3)c3c(N4CCOCC4)ncnc32)cc1	i	2%	-8%	u	3	i
CCc1nnc(NC(=O)c2ccc(COc3ccccc3)o2)s1	15µM*	-2%	-1%	13%	10	i
COc1ccccc1-c1cc(C(F)(F)F)nc(S(=O)(=O)CCCC(=O)Nc2ccc(F)c(Cl)c2)n1	u	x	x	x	x	i
COc1ccc(-c2noc(CSc3nc4ccccc4[nH]3)n2)cc1OC	i	x	x	x	x	u
COCCN1C=C(C(=O)OC)C(c2ccc(OC)c(OC)c2)C(C(=O)OC)=C1	i	1%	i	-4%	4	i
CCCCn1c(N)c(C(=S)NC(=O)CC(C)(C)C)c(=O)n(C)c1=O	u	7%	-2%	21µM*	-20	u
CC(=O)Nc1ccc(-c2ccnc3c2CC(C)(C(=O)NCc2ccc(F)c(F)c2)O3)cc1 (centres undefined)	i	x	x	x	x	8.2µM*
Cn1c(=O)[nH]c(=O)c2c1nc(NCc1ccccc1)n2CCCc1ccccc1	12µM*	-3%	1%	2%	5	i
COc1ccc(N2CCN(CC(=O)c3ccc(Cl)cc3)CC2)cc1	u	-2%	-3%	18µM*	-6	i
CCCC1(CCC)NC(=O)N(CC(=O)Nc2ccc(Cl)c(S(=O)(=O)N3CCOCC3)c2)C1=O	u	-1%	0%	16%	0	i
Cc1ccc2c(CN(C)Cc3ccc(OC(F)F)cc3)cc(=O)oc2c1C	16µM*	-13%	-12%	15%	-3	u
SMILES	KB-V1 MDR tox	SW480 rereplic	ASM inhibitor	MCF10A rerep	Giardia killer	KB-3-1 tox
Cn1nc(C(=O)OCC(=O)c2ccc(Cl)cc2)c2ccccc2c1=O	i	-10%	-6%	0%	-5	i
COC(=O)[C@@]1(Cc2ccc(F)cc2)[C@H]2c3cc(C(=O)N4CCCC4)n(Cc4ccc(C(F)(F)F)nc4)c3C[C@H]2CN1C(=O)c1ccccc1	i	16µM*	-4%	87%	38	u
Cc1ccc(/C=C/C(=O)c2c(C)nc3ccccn23)cc1	i	u	-12%	u	-10	18µM*
CCCOc1ccc(C(=O)Nc2nc(C)c(Cc3ccc4c(c3)OCO4)s2)cc1	i	u	7%	u	-4	u
O=C(CSCc1ccc(Br)cc1)Nc1ccc(S(=O)(=O)N2CCOCC2)cc1	21µM*	-3%	u	-4%	-8	i
CN1CCN(C(=O)c2ccc(N(Cc3ccc(Cl)cc3)S(C)(=O)=O)cc2)CC1	i	u	0%	5.8µM*	8	i
O=C(N/N=C/c1cccc2ccccc12)c1cccs1	i	0%	-4%	15%	3	i
COc1cc(C(=O)N/N=C/c2ccccn2)cc(OC)c1OC	u	18µM*	0%	21µM*	18	18µM*
Cc1nn(C(C)(C)C)c(OC(=O)C2CCCC2)c1S(=O)(=O)c1ccccc1	u	-3%	-4%	u	-24	21µM*
Cc1cccc(NC2=C(Cl)C(=O)OC2OC(C)C)c1 (centres undefined)	i	-6%	0%	-1%	-9	i
Cc1ccc(-c2nn(-c3ccccc3)cc2/C=C(\C#N)C(=O)NCc2ccccc2)cc1	i	1%	73%	4%	-8	i
O=C(O)CCSc1nc2ccccc2n1-c1ccccc1	i	-9%	7%	-1%	3	i
O=C(CN1CCCCCC1)NN(Cc1ccccc1)c1ccccc1	i	2%	3%	12%	7	i
Cc1ccc(NC(=O)C2CCN(S(=O)(=O)c3cccc4nonc34)CC2)c(Cl)c1	i	x	x	x	x	i
O=C(CN1CCNCC1)NC1CCCCC1	x	-3%	x	-1%	x	x
CCS(=O)(=O)c1nc(S(=O)(=O)c2ccc(C)cc2)c(N2CC(C)CC(C)C2)s1 (centres undefined)	u	-34%	-4%	u	8	i
NC(=O)C1CC2(NC(=O)NC2=O)c2cc(F)ccc2O1 (centres undefined)	x	4%	x	2%	x	x
Cn1nc(C(F)(F)F)c(/C=N/OC(=O)c2ccccc2Cl)c1SCc1ccc(Cl)cc1	u	-1%	-3%	u	5	u
COc1ccc(-c2cc3ccc(O)cc3oc2=O)cc1OC	i	10µM*	i	u	3	i
Cc1cc(N2CCN(C(c3ccccc3)c3ccccc3)CC2)n2ncnc2n1	u	-10%	-8%	u	0	i
CC1CCC(C(C)C)C(OC(=O)Cn2c(-c3ccc(Br)cc3)[n+](C)c3ccccc32)C1 (centres undefined)	u	u	-10%	u	4	18µM*!
CCCCn1nc(NC(=O)c2cccs2)c2cc3ccccc3nc21	26µM*	u	324%	u	2	u

Compound activity as filed in PubChem.
